# From PubChem BioAssay
# DT40 TDP1 no CPT: qHTS for Inhibitors of human tyrosyl-DNA phosphodiesterase 1 (TDP1): qHTS in cells in absence of CPT. AID 686978, 2013. hit rate 15% among 420,000. Potency, µM (doses to about 46.2 µM), for inactives: top-dose activity change, negative = growth inhibition, usual class: inhibitors. DT40 Tdp1-/- hTDP1 cells, no CPT, ATP luminescence, 48 h; further: potency means the concentration at half of the fitted maximal effect; on the % scale 0 is the no-effect control and ±100 the full control effect; nearly all actives have a fitted effect of over 55% in size
#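 Growth of hTDP1-complemented DT40 Tdp1-knockout cells is measured by ATP luminescence after at least 48 hr compound exposure at 37 °C, with DMSO substituting for the 20 nM CPT used in the parallel screen.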
# TDP1 cell CPT: growth inhibition of DT40 Tdp1-/-;hTDP1 cells with camptothecin (screen for TDP1 inhibitors); chicken DT40 Tdp1-/-;hTDP1 cells + 20 nM CPT, ATP luminescence, 48 h; Potency, µM (highest dose often 46.2 µM), for the others: top-dose activity change, negative = growth inhibition, actives largely listed as inhibitors; hit rate 12% among 420,000; AID 686979; further: potency means the concentration at half of the fitted maximal effect; on the % scale 0 is the no-effect control and ±100 the full control effect; nearly all actives have a fitted effect of over 55% in size
#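 Chicken DT40 Tdp1-/- cells complemented with human TDP1, 400 cells/well, exposed to compounds plus 20 nM camptothecin for at least 48 h at 37 C; viability read as ATP content by CellTiter-Glo luminescence.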
# TGFb inhibitor: inhibitors of TGF-b signaling | HepG2 CAGA-GFP TGF-b/SMAD3 reporter, GFP fluorescence, 18 h; TGF-beta stimulated, 500 pg/mL final | Potency, µM (titrated, usually from 46.1 µM), without a hit: at the highest dose activity, negative = inhibition, hits mostly inhibitors | hit rate 1.2% among 410,000 | AID 588855; further: potency means the concentration at half of the fitted maximal effect; on the % scale 0 is the no-effect control and ±100 the full control effect; nearly all actives have a fitted effect of over 65% in size
#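 GFP signal (ex488/em500-530) from TGF-beta-stimulated HEPG2 CAGA-GFP cells, 500 pg/mL final, 18 h at 37 degrees C in DMEM plus 1% FBS, normalized to unstimulated and DMSO-stimulated controls.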
# IL-1B inflam inh: inhibitors of inflammasome signaling (IL-1 beta secretion) | activity change, % at 57.5 µM | THP-1 LPS/ATP IL-1B secretion, AlphaLISA, 16 h; hits give low values | AID 743279 | hit rate 4.7% among 360,000; in the data active means activity change below about -50%; inconclusive means mostly about -30% to -49%; further: on the % scale 0 is the no-effect control and ±100 the full control effect
#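 Secreted IL-1B measured by AlphaLISA bead assay after 16 h compound exposure of THP-1 cells; compounds (final up to 57.5 uM) added 1 h before LPS (250 ng/mL) and ATP (1.25 mM) stimulation; lower signal means less secretion.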
# HepG2 tox-1: HepG2 cytotoxicity, counter-screen for TGF-b inhibitors; HepG2 CAGA-GFP viability, ATP luminescence, 18 h; Potency, µM (top dose mostly 46.1 µM), for inactives: at the highest dose activity change, negative = cytotoxicity, most hits filed as cytotoxic; hit rate 0.76% among 410,000; AID 588856; further: potency means the concentration at half of the fitted maximal effect
#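 HepG2 CAGA-GFP cells (1000/well, DMEM with 1% FBS) received compound, then TGF-beta at 500 pg/mL final, and were incubated 18 hours at 37 degrees C. Viability was read by CellTiter-Glo luminescence. Media-only wells were set as complete cell-killing and DMSO as no toxicity.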
# TDP1 block: inhibitors of human tyrosyl-DNA phosphodiesterase TDP1; recombinant TDP1, AlphaScreen DNA substrate cleavage; Potency, µM (titrated, usually from 130 µM), without a hit: at the top dose activity change, negative = inhibition, hits mostly inhibitors; hit rate 0.28% among 350,000; AID 485290; further: potency means the concentration at half of the fitted maximal effect; on the % scale 0 is the no-effect control and ±100 the full control effect; nearly all actives have a fitted effect of over 40% in size
# Target sequence (Q9NUW8 whole entry, looked up): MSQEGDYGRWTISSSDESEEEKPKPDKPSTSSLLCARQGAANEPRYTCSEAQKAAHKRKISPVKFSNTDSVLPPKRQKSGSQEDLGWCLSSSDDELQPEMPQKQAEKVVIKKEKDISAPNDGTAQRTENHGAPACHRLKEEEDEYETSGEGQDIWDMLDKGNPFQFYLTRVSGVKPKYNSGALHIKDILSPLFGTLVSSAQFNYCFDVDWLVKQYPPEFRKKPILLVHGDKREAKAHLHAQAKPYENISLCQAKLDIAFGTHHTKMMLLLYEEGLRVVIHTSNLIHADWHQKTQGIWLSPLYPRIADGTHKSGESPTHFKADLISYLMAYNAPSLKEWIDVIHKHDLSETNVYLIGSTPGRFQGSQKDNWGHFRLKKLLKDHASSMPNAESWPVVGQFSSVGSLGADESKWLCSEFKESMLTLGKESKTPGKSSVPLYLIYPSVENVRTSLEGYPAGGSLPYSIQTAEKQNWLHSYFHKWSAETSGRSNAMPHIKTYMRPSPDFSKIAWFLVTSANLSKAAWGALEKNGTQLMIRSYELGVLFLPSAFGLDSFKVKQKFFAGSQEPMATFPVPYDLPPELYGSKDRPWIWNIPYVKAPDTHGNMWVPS
#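 Here, a 5' biotin and 3' phosphotyrosine-FITC DNA oligonucleotide reports Tdp1 activity: intact substrate bridges AlphaScreen beads, while cleavage leaves a 3' phosphate and drops signal. All incubations at room temperature.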
# TGFb confirm: TGF-b pathway inhibition, cherry-pick retest; shares compounds with TGFb inhibitor; HepG2 CAGA-GFP TGF-b reporter, GFP fluorescence, 18 h; cells stimulated with TGF-beta, 500 pg/mL; Potency, µM (highest dose often 46.1 µM), for inactives: at the top dose activity, negative = inhibition, most hits filed as inhibitors; hit rate 63% among 1,600; further: potency means the concentration at half of the fitted maximal effect; on the % scale 0 is the no-effect control and ±100 the full control effect; nearly all actives have a fitted effect of over 65% in size
# HepG2 tox-2: toxic to HepG2 cells in TGF-b counterscreen. HepG2 CAGA-GFP viability, ATP luminescence, 18 h; cells stimulated with TGF-beta, 500 pg/mL. shares compounds with TGFb inhibitor. Potency, µM (top dose mostly 46.1 µM), inactives show top-dose activity, negative = cytotoxicity, most hits filed as inhibitors. hit rate 27% among 1,600; further: potency means the concentration at half of the fitted maximal effect; on the % scale 0 is the no-effect control and ±100 the full control effect; nearly all actives have a fitted effect of over 70% in size
# CCL64 TGFb inh: orthogonal confirmation of TGF-b inhibitors in CCL64 cells. shares compounds with TGFb inhibitor. CCL64 CAGA-GFP reporter, TGF-b stimulated, GFP fluorescence, 18 h. Potency, µM (top dose mostly 46.1 µM), inactives show top-dose activity, negative = inhibition, usual class: inhibitors. hit rate 41% among 1,600; further: potency means the concentration at half of the fitted maximal effect; nearly all actives have a fitted effect of over 65% in size
# TGFb COP inh: TGF-b inhibition validated with COP promoter; Potency, µM (series often up to 46.1 µM), inactives show top-dose activity, negative = inhibition, hits mostly inhibitors; HepG2 COP-GFP TGF-b reporter, GFP fluorescence, 18 h; cells stimulated by added recombinant TGF-beta; AID 720537; shares compounds with TGFb inhibitor; hit rate 3% among 1,600; further: potency means the concentration at half of the fitted maximal effect; nearly all actives have a fitted effect of over 70% in size
# The depositor's hits bear a star; ? = inconclusive; . = no result shown; [ ] = remark or other dose. Rows were chosen to be rich in hits. Some 19% of all compounds tested hit in one or more screens of this group. Unless noted, the call rests on the fitted dose curve; in most records, active means well fitted curve in the direction sought with a large enough effect; inconclusive means small, poorly fitted or top-dose-only effect, or another doubt; inactive means no such curve, though single readings can be large; an effect the other way counts as inactive or inconclusive.
SMILES,DT40 TDP1 no CPT,TDP1 cell CPT,TGFb inhibitor,IL-1B inflam inh,HepG2 tox-1,TDP1 block,TGFb confirm,HepG2 tox-2,CCL64 TGFb inh,TGFb COP inh
O=C(COc1cccc2ccccc12)Nc1ccc(Cl)cc1C(=O)O,?,?,11.2µM*,56.1,-17.3%,5.3%,16.4µM*,8.2µM*,?,54.7%
CC(=O)Nc1ccc(S(=O)(=O)N2CCN(CC(O)COc3ccc4ccccc4c3)CC2)cc1 (centres undefined),?,?,?,-61.4*,-18.0%,9.1%,25.9µM*,-29.2%,-2.5%,6.7%
COc1ccc(C(=O)N2CCC[C@@]3(CCN(CC(C)C)C3)C2)cc1,-15.6%,7.0%,.,.,.,.,.,.,.,.
CCOc1ccc(NC(=O)c2nn(C)c3c2CS(=O)(=O)c2ccccc2-3)cc1,-9.0%,4.1%,11.6%,.,3.7%,-7.8%,.,.,.,.
Cc1cccc(N2CCN(CC(=O)NCC3CCCCC3)CC2)c1C,?,?,10µM*,-24.3,-38.5%,-4.0%,-24.3%,-5.6%,?,12.4%
Cc1ccc(CNC(=O)CCCn2c(=O)c3ccccc3n(CC(=O)C(C)(C)C)c2=O)cc1,?,?,-0.9%,.,-8.5%,2.5%,.,.,.,.
C[C@@]12CCC=C[C@H]1[C@H](c1ccccc1Br)N(Cc1ccccc1)C2=O,16.4µM*,?,17.8µM*,9.7,-27.7%,-0.8%[56.1 µM],18.4µM*,?,?,13.9%
Brc1cccc(CNc2nc3ccccc3n2CCN2CCCCC2)c1,?,?,?,-29.7,-57.7%,7.1%,.,.,.,.
Nc1cc2nn(-c3ccccc3)nc2cc1Cl,19.0%,0.1%,2.24µM*,34.6,-45.4%,7.9%,3.26µM*,1.84µM*,16.1%,68.7%
O=C(COc1ccc(C(=O)c2ccccc2)cc1)NCc1ccc(F)cc1,1.03µM*,0.92µM*,?,-2.7,4.5%,2.8%,9.2µM*,-14.0%,?,-3.6%
CC1(c2ccccc2)NC(=O)N(CC(=O)N(CC(=O)Nc2ccccc2C(F)(F)F)Cc2ccco2)C1=O (centres undefined),-5.1%,-5.7%,-16.2%,-6.3,-21.3%,0.6%,.,.,.,.
COCCN=C1N[C@@H](c2ccc(Br)cc2)C(C(=O)OC)=C(C)N1Cc1ccccc1,?,?,10µM*,?,-72.5%,.,?,?,?,61.8%
CCN(C[C@H]1N[C@@](Cc2ccccc2)(C(=O)OC)[C@H]2C(=O)N(Cc3ccccc3)C(=O)[C@@H]12)C(=O)Nc1ccc(F)cc1,16.4µM*,?,12.6µM*,?,-5.7%,1.0%,23.1µM*,-17.1%,?,-2.1%
CCOc1ccccc1NC(=O)CCCNC(=O)c1ccc(Cl)cc1,-15.8%,7.3%,0.0%,28.0,-3.4%,.,.,.,.,.
CC1CC(C)CN(S(=O)(=O)c2ccc3c(c2)CCN3C(=O)CCC(=O)O)C1 (centres undefined),14.8%,-3.1%,5.3%,?,-2.7%,0.9%,.,.,.,.
CCN1/C(=C/c2ccc3ccccc3[n+]2CCCS(=O)(=O)[O-])C=Cc2cc(C)ccc21,?,?,-21.1%,5.2,-15.4%,.,.,.,.,.
CC1CCC(NC(=O)C2(C)Cc3ccccc3C(=O)N2Cc2ccc(F)cc2)CC1 (centres undefined),?,?,.,.,0.2%,-1.0%,.,.,.,.
Cc1ccccc1C(=O)N1CCCC(N2CCN(Cc3ccc4c(c3)OCO4)CC2)C1 (centres undefined),-25.3%,?,-5.1%,6.0,-7.8%,4.2%,.,.,.,.
COc1ccc(NS(=O)(=O)c2cccc3ccccc23)cc1,?,?,-23.5%,-9.8,7.3%,.,.,.,.,.
O=C(Nc1ccc2oc(-c3ccncc3)nc2c1)c1ccc([N+](=O)[O-])o1,5.8µM*,2.91µM*,5.62µM*,-90.5*,-23.9%,3.8%[0.0935 µM],6.51µM*,?,?,15.6%
COc1ccc(/C=N/n2cnc3c([nH]c4ccc(F)cc43)c2=O)cc1CN1CCCC1,3.26µM*,5.17µM*,7.08µM*,32.7,7.08µM*,-5.1%,16.4µM*,23.1µM*,23.1µM*,?
COc1ccc(C)cc1S(=O)(=O)N(CC(=O)NCc1ccc(Cl)cc1)Cc1ccccc1,?,20.6µM*,12.6µM*,-61.3*,-0.7%,-0.7%,?,?,?,42.8%
COc1ccccc1N1CCN(C(=O)c2ccc(-c3ccc(Cl)cc3)o2)CC1,2.31µM*,3.66µM*,8.91µM*,41.1,-46.3%,10.0%,13µM*,11.6µM*,?,52.8%
CC(C)c1ccc(C(CC(=O)c2ccc(Cl)cc2)C(=O)O)cc1 (centres undefined),-20.5%,-5.8%,0.9%,61.2,-15.2%,2.0%,.,.,.,.
CCOc1ccc(NC(=O)Cn2cc(C(=O)c3ccc(CC)cc3)c(=O)c3cc(OC)c(OC)cc32)cc1,?,-4.0%,?,.,-10.2%,6.4%,.,.,.,.
CCOc1ccc(CCN2C(=S)N([C@@H](CC(C)C)CN3CCC[C@@H]3CN3C(=S)NC[C@@H]3CC(C)C)C[C@@H]2Cc2ccc(O)cc2)cc1,11.6µM*,9.2µM*,6.31µM*,.,-43.6%,.,?,?,18.4µM*,68.1%
CCN(CCCNC(=O)Cn1ncc2c3ccccc3n(C)c2c1=O)c1cccc(C)c1,?,?,1.1%,.,3.1%,5.1%,.,.,.,.
